Tests used:
Test in all cases: PBM binding z-score (relative to random genomic background probes); higher = stronger binding; sequences stand for … in GC…GCGATTGACAGCGTAGAATGAAGG
[1] = tested on: FXR:RXRa (NR concentration 270 nM, RXRa partner concentration 90 nM)
Procedure, shortened: (§1)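 Each nuclear receptor dimer, without ligand, was incubated for 1 h on custom Agilent 4×180K protein-binding microarrays. Binding was detected with antibodies against each partner (one per run), and scanned fluorescence was regression-normalized. The binding z-scores are referenced to random human genomic background probes.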

[2] = tested on: LXRa:RXRa (NR concentration 270 nM, RXRa partner concentration 90 nM)
Procedure, shortened: as §1

[3] = tested on: LXRa homodimer (NR concentration 270 nM)
Procedure, shortened: as §1

[4] = tested on: LXRb:RXRa (NR concentration 270 nM, RXRa partner concentration 90 nM)
Procedure, shortened: as §1

[5] = tested on: LXRb homodimer (NR concentration 270 nM)
Procedure, shortened: as §1

[6] = tested on: PPARa:RXRa (NR concentration 270 nM, RXRa partner concentration 90 nM)
Procedure, shortened: as §1

[7] = tested on: PPARg:RXRa (NR concentration 180 nM, RXRa partner concentration 90 nM)
Procedure, shortened: as §1

[8] = tested on: PPARg:RXRa 270nM:90nM, anti-RXR (NR concentration 270 nM, RXRa partner concentration 90 nM)
Procedure, shortened: as §1

[9] = tested on: PPARg:RXRa 30nM:10nM, anti-RXR (NR concentration 30 nM, RXRa partner concentration 10 nM)
Procedure, shortened: as §1

[10] = tested on: PPARg:RXRa 90nM:30nM, anti-RXR (NR concentration 90 nM, RXRa partner concentration 30 nM)
Procedure, shortened: as §1

Sequence | PBM binding z-score [1] | PBM binding z-score [2] | PBM binding z-score [3] | PBM binding z-score [4] | PBM binding z-score [5] | PBM binding z-score [6] | PBM binding z-score [7] | PBM binding z-score [8] | PBM binding z-score [9] | PBM binding z-score [10]
TCATATAGGTGAATGCTAGGTGAAAGTCCGATCT | 1.13 | 0.917 | -0.0779 | 0.789 | -0.221 | 2.55 | 2.75 | 3.13 | 3.54 | 3.07
TTACCAAGATGAGCTGAGGTCGTTGATCCAACTC | 0.71 | 0.408 | 0.0791 | 0.458 | -0.782 | 0.853 | 0.0458 | 0.511 | 0.543 | 0.66
TCTTCTAGGTCAGTTGGTCAGCTAACGAGCTGCC | 2.21 | 1.87 | 0.567 | 1.71 | 3.5 | 2.99 | 3.77 | 4.43 | 4.38 | 4.54
GCTAGCAGGCCATTTGGGTCACTAAATGACGGGC | 0.069 | -0.203 | -0.746 | -0.105 | -1.17 | 1.44 | 0.795 | 0.692 | -0.344 | 0.257
TCGAGAAGGTTAGGGGCATTCAGAATGGCGTCGA | 0.95 | 0.839 | -0.359 | 1.38 | -0.293 | 1.83 | 0.297 | 1.19 | 2.23 | 1.43
CAAACTAGTTCACCGGAAGGTCAAAGTCCGCATG | 4.43 | 4.89 | 4.71 | 4.6 | 1.66 | 4.24 | 1.87 | 2.85 | 0.587 | 1.95
AGAACGAGGGCAATGAGTGGATAGCACGGGTGGC | 0.0707 | 0.00914 | -0.454 | -0.474 | -0.905 | 1.12 | 1.49 | 0.671 | 0.264 | 0.612
CAAACTAGGTCACGAAAGGTCAAGGTCGAATGAC | 7.28 | 7.82 | 6.86 | 6.75 | 1.7 | 6.43 | 10.6 | 8.38 | 7.12 | 8.5
TGTTGTAGATCAAGCAGGTTAAGAAAGCCTGAGT | -0.212 | -0.245 | -0.47 | -0.0172 | -0.215 | 0.282 | -0.51 | -0.0645 | -0.0716 | -0.0785
TCGTGTAGATCAACAGGAGGTTAAGAAAGATCGA | -0.127 | 1.13 | 0.0557 | 0.789 | -0.51 | 1.22 | -0.0865 | 1.04 | 1.84 | 1.52
TTACCAAGGGGAGCTGAGGTCGTTGATCCAACTC | 1.8 | 0.173 | -0.107 | 0.623 | -0.398 | 0.818 | -0.207 | 0.37 | 0.187 | -0.00393
CGTCCAAGATCAATGCTAGGTCAGTGAAAGCATT | 0.162 | 0.466 | 0.903 | 0.371 | 0.134 | 0.544 | -0.0678 | -0.118 | -0.166 | -0.214
TCTTGTAGATCGGCAGGTTAAGAAAGCTGGCCAA | 0.24 | 0.472 | -0.48 | 0.25 | -0.432 | 0.736 | -0.656 | 1.28 | 2.42 | 2.02
GATAGCAGGCCATTTGGGTCACTCAATGACGGGC | 0.302 | -0.115 | -0.247 | 0.0936 | -0.607 | 1.73 | 1.4 | 1.12 | -0.311 | 0.763
ACTAGCAGGCCAAGTTTGGGTCAATCAAACAAAG | 0.471 | 0.228 | -0.484 | 0.918 | -1.03 | 1.55 | -0.0982 | 0.263 | -0.327 | -0.105
AAAATGAGGTTATTAAGATCAGGGAATTGCGGTC | 1.95 | 1.63 | 0.3 | 1.44 | -0.0347 | 2.8 | 2.05 | 2.19 | 0.556 | 1.48
AGAATGAGGTTTTACGTAGATCAGGGAAGAAAGT | -0.139 | -0.0557 | -0.184 | -0.13 | -0.304 | -0.000129 | 0.251 | -0.0665 | 0.263 | 0.297
GATACAGGGTCAAGGCCAGACTACGCGTATTGAT | 6.8 | 3.95 | 0.21 | 3.72 | -0.0563 | 5.69 | 6.16 | 5.88 | 2.85 | 4.87
ATCTCTAGGTAAAGATACTTCAGTGAATGCAAAT | 0.262 | 0.149 | 0.0511 | 0.403 | 0.44 | 0.361 | 0.884 | 0.723 | 0.521 | 0.608
GATACAAGGTCAAGGCCAGAGTACGCGTATTGAT | 7.16 | 5.44 | 1.37 | 4.03 | 0.481 | 5.49 | 5.86 | 5.56 | 2.28 | 4.41
GCAGACAGGTTAAACGCAGGTAACTCAGGGTGGC | 0.61 | 1.65 | -0.225 | 0.687 | -0.662 | 1.7 | 0.69 | 0.222 | -0.592 | -0.245
TGTCAAAGTTCAAAGGAAACGTAAGTATCCACAC | 6.34 | 5.91 | 3.73 | 3.56 | 1.37 | 4.94 | 7.64 | 7.15 | 4.84 | 6.6
GCTCGGAGGACAAGGTCAGAGCATTGTCCGTAGA | 1.99 | 1.75 | -0.445 | 1.15 | -0.84 | 2.48 | 0.798 | 1.67 | -0.55 | 0.636
TCTCGTAGATCAAGCAGGTTAAGAAAGCCTGAGT | -0.462 | -0.196 | -0.257 | -0.0905 | -1.19 | 0.4 | -0.54 | 0.861 | 2.47 | 1.83

Sequence | PBM binding z-score [1] | PBM binding z-score [2] | PBM binding z-score [3] | PBM binding z-score [4] | PBM binding z-score [5] | PBM binding z-score [6] | PBM binding z-score [7] | PBM binding z-score [8] | PBM binding z-score [9] | PBM binding z-score [10]
TCTTGTAGATCAAGCCGGTTAAGAAAGCCTGAGT | 0.845 | 0.416 | -0.282 | 0.245 | -0.0874 | 0.538 | -0.597 | 1.31 | 2.88 | 1.97
TCTAGTAGATCAACAGGAGGTTAAGAAAGATCGA | 0.568 | 1.07 | 0.252 | 0.768 | -0.7 | 1.36 | 0.296 | 1.55 | 2.92 | 2.01
TAGCCTAGGTCATGTGCCAGTATACCACGCGAAC | 4.24 | 3.24 | 0.572 | 2.7 | 0.626 | 3.58 | 2.79 | 2.86 | 0.838 | 2.06
ATCTCTAGGTAAAGATAGTTCTGTGAATGCAAAT | 0.34 | 0.239 | -0.054 | 0.231 | 0.796 | 0.344 | 0.505 | 0.243 | 0.378 | 0.389
AGTCAAAGTTCATCTAGGTAACGCAAGATATGCT | 6.85 | 5.91 | 4.93 | 3.61 | 1.83 | 4.83 | 6.39 | 6.35 | 3.58 | 5.58
GGAACGAGGGCAAAGATGATAGCATCTGTCGACG | 0.376 | 0.281 | -0.604 | 0.258 | -0.642 | 2.65 | 3.63 | 4.6 | 2.92 | 4.39
TCTCGGAGGACACGAAGGGCAGAGCTTTCCAGAG | 0.172 | -0.265 | -0.59 | -0.711 | -1.26 | -0.128 | -0.047 | 0.753 | 1.78 | 1.13
TTACCAAGGTGAGCTGAGGTCGTTGCTCCAACTC | 1.27 | 1.21 | -0.608 | 0.819 | -1.17 | 1.42 | -0.334 | 0.661 | -0.351 | 0.141
TAGCCTAGATCATTCAGGGGCCAGTATAGAAAGC | -0.33 | -0.505 | -0.351 | -0.00287 | -0.168 | 0.0623 | 0.276 | 0.125 | -0.256 | -0.407
ATCGAAAGGTCGAGGTGATTATAGAGAAAGGGAA | 4.57 | 3.62 | 0.192 | 2.64 | 0.41 | 4.56 | 3.24 | 3.59 | 1.31 | 2.75
GCGACTGGAGCATCAGCAGGTTACCATAACTTAA | -0.588 | -0.33 | -0.742 | -0.376 | -1.27 | 0.165 | 0.329 | -0.223 | -0.632 | -0.253
TCTAGTAGATCAATAGAGGTTAAGAAAGTGCGCT | 0.905 | 3.79 | 0.28 | 1.96 | -0.599 | 1.98 | 0.362 | 1.7 | 2.76 | 2.4
CGAACTAGGTCAAGGTCAGTGAATCTCCGCACGC | 4.73 | 3.81 | 1.23 | 2.95 | 0.0681 | 5.17 | 8.71 | 6.93 | 4.44 | 7.24
ACTATTAGTTGAGACGTGGGCAACCGATAGGTTG | -0.344 | -0.403 | -0.444 | -0.738 | 0.00492 | -1.07 | 0.429 | -0.3 | -0.0556 | -0.44
TGAATGACGTTATAAGATCAGGGAACGTTGCAAA | -0.0798 | -0.0437 | -0.351 | -0.274 | -0.245 | -0.16 | 0.208 | 0.0909 | 0.775 | 0.526
ATCTCTAGGTAAAAGTTCAGTCAATCCCGAGGAT | 0.989 | 1.98 | 1.79 | 1.6 | 1.34 | 4.61 | 8.25 | 8.34 | 7.47 | 9.66
CCTCGGAGGACAGAAGGTCAGAGCCGTCCGCTTT | 1.62 | 1.72 | 0.422 | 1.2 | -0.824 | 1.93 | -0.186 | 0.948 | -0.897 | 0.277
ACTTACGGGTTAACGAGGTTATAGCACGCGTATA | 2.07 | 2.74 | 0.54 | 2.31 | 0.221 | 3.12 | 1.66 | 2.16 | 0.682 | 1.49
CAAACTAGGTCACGAAAGTTCAAAGTCGAATGAC | 6.48 | 7.84 | 8.43 | 6.15 | 1.48 | 6.14 | 9.94 | 8.29 | 6.58 | 8.35
ACTAGTTGGTCCGCTGAGGTCACACACAATTCGG | 2.59 | 2.61 | 1.91 | 3.24 | 0.456 | 3.57 | 1.38 | 1.99 | 0.517 | 1.36
CCTAGTTGGTCAGGAGGTCACACATCGGATATGA | 3.47 | 3.35 | 2.05 | 3.2 | 0.972 | 4.03 | 3.29 | 3.64 | 1.24 | 2.91
CAAGCTAGGTCACCGGAAGGTCAAAGTCCGCATG | 6.4 | 6.14 | 4.88 | 5.32 | 0.898 | 5.38 | 5.86 | 5.76 | 2.96 | 4.67
TCTTGTAGATGAAAGGTTAAGAAAGCCGAAGCCT | 1.26 | 1.83 | 0.275 | 1.67 | 0.361 | 3.62 | 5.98 | 6.86 | 6.79 | 7.44
TCATATAGGTAAATGCTAGGTGAAAGTGCGATCT | 1.14 | 1.17 | 0.315 | 0.829 | 0.24 | 1.87 | 1.89 | 3.48 | 3.99 | 3.81

Source: the supplement of paper PMC6555819
